Columns and labels:
Assay in all cases: DAPPL (digital affinity profiling via proximity ligation, sequencing); 10 mM Tris-HCl pH 7.5, 50 mM NaCl, 1 mM DTT, 4% glycerol, room temperature, 30 min; GST-TFs on glutathione beads, 16-mer random dsDNA library, 0.1% formaldehyde crosslink after washing; high values mean tight binding
[1] = target: T1, FLI1 (Homo sapiens, UniProt Q01543 1-452); conditions: protein: recombinant; tags: N-terminal GST; dsDNA, one strand shown
T1 sequence: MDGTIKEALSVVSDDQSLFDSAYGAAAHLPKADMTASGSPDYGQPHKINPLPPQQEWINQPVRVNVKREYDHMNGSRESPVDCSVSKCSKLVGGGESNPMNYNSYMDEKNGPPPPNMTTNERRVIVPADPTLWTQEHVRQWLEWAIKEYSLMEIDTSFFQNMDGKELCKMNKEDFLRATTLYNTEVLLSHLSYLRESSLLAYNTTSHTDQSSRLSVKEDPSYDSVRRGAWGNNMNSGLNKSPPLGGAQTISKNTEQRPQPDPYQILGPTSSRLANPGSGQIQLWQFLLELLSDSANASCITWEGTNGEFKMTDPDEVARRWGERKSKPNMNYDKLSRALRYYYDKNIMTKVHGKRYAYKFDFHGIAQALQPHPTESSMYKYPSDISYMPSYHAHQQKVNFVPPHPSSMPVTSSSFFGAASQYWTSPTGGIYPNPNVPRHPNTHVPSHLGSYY
Outline: (§1)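 Pools of DNA-barcoded human transcription factors, expressed in yeast as GST fusions on glutathione beads and combined with a tag-only sample, were incubated with 200 nmole of a 16-mer random double-stranded DNA library. Incubation took 30 min at room temperature in Tris/NaCl/DTT/glycerol buffer and was followed by washing, 0.1% formaldehyde crosslinking, proximity ligation (BsaI/T4 ligase, 1 h, 37 °C), PCR amplification and sequencing on an Illumina NextSeq500. Binding signal is the ratio of a hexamer's read frequency for a factor to its frequency for the tag-only sample.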

[2] = target: T2, ELK1 (Homo sapiens, UniProt P19419 1-428); conditions: protein: recombinant; tags: N-terminal GST; dsDNA, one strand shown
T2 sequence: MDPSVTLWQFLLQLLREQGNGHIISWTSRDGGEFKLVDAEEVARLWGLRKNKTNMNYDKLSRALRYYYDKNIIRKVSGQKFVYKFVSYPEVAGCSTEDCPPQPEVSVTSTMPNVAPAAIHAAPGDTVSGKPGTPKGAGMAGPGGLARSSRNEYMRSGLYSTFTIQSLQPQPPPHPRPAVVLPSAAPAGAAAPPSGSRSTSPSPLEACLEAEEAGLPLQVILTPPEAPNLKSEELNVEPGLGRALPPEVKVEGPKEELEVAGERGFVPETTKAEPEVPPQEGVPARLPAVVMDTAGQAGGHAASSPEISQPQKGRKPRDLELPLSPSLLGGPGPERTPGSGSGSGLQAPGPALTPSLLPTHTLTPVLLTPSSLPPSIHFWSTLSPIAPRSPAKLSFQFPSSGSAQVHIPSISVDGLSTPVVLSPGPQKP
Outline: as §1

[3] = target: T3, GABPA (Homo sapiens, UniProt Q06546 1-454); conditions: protein: recombinant; tags: N-terminal GST; dsDNA, one strand shown
T3 sequence: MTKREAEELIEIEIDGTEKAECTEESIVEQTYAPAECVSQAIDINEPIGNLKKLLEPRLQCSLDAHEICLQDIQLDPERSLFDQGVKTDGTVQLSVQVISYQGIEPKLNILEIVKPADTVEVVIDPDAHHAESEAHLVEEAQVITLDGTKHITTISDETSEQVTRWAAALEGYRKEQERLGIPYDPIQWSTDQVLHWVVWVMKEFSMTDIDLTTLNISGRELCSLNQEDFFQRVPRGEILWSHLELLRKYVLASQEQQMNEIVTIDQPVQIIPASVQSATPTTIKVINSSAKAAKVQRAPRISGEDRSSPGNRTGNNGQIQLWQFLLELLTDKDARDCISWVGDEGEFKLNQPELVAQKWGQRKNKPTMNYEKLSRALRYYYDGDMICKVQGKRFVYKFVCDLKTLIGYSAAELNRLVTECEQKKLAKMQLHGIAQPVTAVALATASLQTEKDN
Outline: as §1

[4] = target: T4, ERG (Homo sapiens, UniProt P11308 1-479); conditions: protein: recombinant; tags: N-terminal GST; dsDNA, one strand shown
T4 sequence: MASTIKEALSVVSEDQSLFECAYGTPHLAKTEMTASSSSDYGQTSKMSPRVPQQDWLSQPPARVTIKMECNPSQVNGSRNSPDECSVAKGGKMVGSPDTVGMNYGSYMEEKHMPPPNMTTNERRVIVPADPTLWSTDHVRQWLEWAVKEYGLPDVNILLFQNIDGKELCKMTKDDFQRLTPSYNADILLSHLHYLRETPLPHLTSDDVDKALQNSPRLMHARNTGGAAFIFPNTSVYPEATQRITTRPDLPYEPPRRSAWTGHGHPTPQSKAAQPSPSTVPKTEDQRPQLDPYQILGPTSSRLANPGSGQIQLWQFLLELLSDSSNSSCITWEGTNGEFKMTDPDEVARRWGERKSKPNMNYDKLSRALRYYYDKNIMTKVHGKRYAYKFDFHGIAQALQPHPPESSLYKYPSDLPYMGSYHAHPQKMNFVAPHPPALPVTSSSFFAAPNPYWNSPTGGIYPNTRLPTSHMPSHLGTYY
Outline: as §1

[5] = target: ELF1 (Homo sapiens, UniProt P32519 1-619); conditions: protein: recombinant; tags: N-terminal GST; dsDNA, one strand shown
Outline: as §1

[6] = target: T5, EHF (Homo sapiens, UniProt Q9NZC4 1-300); conditions: protein: recombinant; tags: N-terminal GST; dsDNA, one strand shown
T5 sequence: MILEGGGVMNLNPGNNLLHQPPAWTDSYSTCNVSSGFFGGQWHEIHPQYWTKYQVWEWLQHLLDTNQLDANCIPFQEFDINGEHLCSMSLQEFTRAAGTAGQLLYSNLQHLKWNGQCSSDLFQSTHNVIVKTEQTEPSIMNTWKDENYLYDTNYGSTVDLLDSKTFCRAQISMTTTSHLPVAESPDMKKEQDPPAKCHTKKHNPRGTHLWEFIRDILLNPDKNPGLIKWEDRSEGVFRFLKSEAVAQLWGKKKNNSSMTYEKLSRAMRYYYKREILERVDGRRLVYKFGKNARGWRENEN
Outline: as §1

[7] = target: SPI1 (Homo sapiens, UniProt P17947 1-270); conditions: protein: recombinant; tags: N-terminal GST; dsDNA, one strand shown
Outline: as §1

[8] = target: SPIB (Homo sapiens, UniProt Q01892 1-262); conditions: protein: recombinant; tags: N-terminal GST; dsDNA, one strand shown
Outline: as §1

[9] = target: T6, ELK3 (Homo sapiens, UniProt P41970 1-407); conditions: protein: recombinant; tags: N-terminal GST; dsDNA, one strand shown
T6 sequence: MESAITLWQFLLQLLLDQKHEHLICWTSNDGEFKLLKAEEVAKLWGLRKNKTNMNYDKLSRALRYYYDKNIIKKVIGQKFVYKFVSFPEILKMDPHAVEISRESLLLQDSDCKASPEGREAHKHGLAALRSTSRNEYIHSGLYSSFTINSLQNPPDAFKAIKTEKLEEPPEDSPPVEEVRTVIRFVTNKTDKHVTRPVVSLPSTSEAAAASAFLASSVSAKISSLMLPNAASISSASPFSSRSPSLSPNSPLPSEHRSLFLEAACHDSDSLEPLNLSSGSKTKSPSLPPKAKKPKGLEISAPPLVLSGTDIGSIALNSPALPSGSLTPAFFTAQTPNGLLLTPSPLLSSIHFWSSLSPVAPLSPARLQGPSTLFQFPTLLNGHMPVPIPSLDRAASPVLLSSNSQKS
Outline: as §1

[10] = target: T7, FEV (Homo sapiens, UniProt Q99581 1-238); conditions: protein: recombinant; tags: N-terminal GST; dsDNA, one strand shown
T7 sequence: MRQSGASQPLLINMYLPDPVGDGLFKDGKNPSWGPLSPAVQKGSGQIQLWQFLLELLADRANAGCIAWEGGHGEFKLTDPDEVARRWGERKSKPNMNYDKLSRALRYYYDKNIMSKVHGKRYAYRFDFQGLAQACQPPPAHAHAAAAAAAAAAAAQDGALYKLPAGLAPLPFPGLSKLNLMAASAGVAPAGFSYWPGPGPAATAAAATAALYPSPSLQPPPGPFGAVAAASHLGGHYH
Outline: as §1

[11] = target: ETV5 (Homo sapiens, UniProt P41161 1-510); conditions: protein: recombinant; tags: N-terminal GST; dsDNA, one strand shown
Outline: as §1

[12] = target: HSF1 (Homo sapiens, UniProt Q00613 1-529); conditions: protein: recombinant; tags: N-terminal GST; chain copies: 3; dsDNA, one strand shown
Outline: as §1

[13] = target: T8, SPIC (Homo sapiens, UniProt Q8N5J4 1-248); conditions: protein: recombinant; tags: N-terminal GST; dsDNA, one strand shown
T8 sequence: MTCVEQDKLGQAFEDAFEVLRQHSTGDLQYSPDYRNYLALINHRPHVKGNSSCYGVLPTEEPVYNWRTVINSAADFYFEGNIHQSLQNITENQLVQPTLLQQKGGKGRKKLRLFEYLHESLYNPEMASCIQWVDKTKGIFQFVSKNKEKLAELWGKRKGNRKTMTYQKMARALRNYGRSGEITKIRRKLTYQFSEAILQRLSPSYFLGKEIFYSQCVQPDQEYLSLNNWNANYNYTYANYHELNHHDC
Outline: as §1

[14] = target: ELF4 (Homo sapiens, UniProt Q99607 1-663); conditions: protein: recombinant; tags: N-terminal GST; dsDNA, one strand shown
Outline: as §1

[15] = target: T9, ELK4 (Homo sapiens, UniProt P28324-2 1-405); conditions: protein: recombinant; tags: N-terminal GST; dsDNA, one strand shown
T9 sequence: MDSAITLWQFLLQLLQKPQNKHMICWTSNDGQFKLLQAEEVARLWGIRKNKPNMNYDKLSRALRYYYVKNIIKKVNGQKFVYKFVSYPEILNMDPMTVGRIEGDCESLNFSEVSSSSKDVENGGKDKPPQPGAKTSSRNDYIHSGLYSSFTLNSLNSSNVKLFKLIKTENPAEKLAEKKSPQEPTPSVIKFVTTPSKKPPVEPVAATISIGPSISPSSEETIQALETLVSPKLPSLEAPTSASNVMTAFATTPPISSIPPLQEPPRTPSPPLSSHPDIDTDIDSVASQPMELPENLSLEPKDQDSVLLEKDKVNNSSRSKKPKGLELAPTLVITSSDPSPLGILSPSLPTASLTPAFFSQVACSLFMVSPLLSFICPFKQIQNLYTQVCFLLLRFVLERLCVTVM
Outline: as §1

[16] = target: T10, ETV2 (Homo sapiens, UniProt O00321 1-342); conditions: protein: recombinant; tags: N-terminal GST; dsDNA, one strand shown
T10 sequence: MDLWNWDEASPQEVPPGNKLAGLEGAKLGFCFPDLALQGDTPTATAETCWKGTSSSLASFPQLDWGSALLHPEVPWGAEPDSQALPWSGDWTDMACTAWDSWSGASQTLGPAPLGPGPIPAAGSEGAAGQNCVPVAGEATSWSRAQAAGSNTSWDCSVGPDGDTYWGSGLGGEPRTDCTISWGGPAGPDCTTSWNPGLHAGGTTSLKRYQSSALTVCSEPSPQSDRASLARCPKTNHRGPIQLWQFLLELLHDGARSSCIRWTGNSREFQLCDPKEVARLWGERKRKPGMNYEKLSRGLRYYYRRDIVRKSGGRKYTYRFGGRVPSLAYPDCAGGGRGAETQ
Outline: as §1

[17] = target: T11, ELF3 (Homo sapiens, UniProt P78545 1-371); conditions: protein: recombinant; tags: N-terminal GST; dsDNA, one strand shown
T11 sequence: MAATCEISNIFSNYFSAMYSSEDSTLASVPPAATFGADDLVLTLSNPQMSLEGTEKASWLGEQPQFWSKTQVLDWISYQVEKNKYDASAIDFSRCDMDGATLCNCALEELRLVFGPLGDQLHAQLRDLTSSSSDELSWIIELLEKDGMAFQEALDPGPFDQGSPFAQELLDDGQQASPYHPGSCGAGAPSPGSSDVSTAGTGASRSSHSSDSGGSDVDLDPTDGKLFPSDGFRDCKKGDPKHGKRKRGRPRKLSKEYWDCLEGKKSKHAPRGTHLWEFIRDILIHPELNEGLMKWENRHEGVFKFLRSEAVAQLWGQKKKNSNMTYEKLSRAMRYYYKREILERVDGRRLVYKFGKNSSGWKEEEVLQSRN
Outline: as §1

[18] = target: CRX (Homo sapiens, UniProt O43186 1-299); conditions: protein: recombinant; tags: N-terminal GST; dsDNA, one strand shown
Outline: as §1

[19] = target: ETV1 (Homo sapiens, UniProt P50549 1-477); conditions: protein: recombinant; tags: N-terminal GST; dsDNA, one strand shown
Outline: as §1

Sequence of HSF1 (Q00613 whole entry): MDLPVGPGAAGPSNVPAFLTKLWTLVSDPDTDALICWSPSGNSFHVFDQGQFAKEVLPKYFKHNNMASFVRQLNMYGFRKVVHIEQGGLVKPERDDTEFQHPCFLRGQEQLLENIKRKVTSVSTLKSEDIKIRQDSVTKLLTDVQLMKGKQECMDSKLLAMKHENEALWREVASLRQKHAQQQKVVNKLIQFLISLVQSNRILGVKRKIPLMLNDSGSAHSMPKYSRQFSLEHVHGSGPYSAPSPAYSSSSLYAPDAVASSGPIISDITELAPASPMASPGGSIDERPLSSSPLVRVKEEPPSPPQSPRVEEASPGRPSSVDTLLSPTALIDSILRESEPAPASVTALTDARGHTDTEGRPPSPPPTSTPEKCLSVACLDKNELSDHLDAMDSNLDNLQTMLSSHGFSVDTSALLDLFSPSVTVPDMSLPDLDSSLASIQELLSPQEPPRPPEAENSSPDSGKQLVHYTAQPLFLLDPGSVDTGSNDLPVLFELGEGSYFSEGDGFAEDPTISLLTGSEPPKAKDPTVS
Sequence of CRX (O43186 whole entry): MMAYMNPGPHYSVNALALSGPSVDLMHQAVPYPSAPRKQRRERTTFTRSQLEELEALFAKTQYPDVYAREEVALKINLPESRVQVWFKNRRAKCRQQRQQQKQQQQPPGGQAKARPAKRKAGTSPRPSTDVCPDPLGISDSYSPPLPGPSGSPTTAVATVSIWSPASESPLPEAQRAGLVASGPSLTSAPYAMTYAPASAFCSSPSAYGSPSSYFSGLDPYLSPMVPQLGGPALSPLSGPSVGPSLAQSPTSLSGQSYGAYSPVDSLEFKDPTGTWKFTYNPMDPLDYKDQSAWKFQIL
Sequence of ETV1 (P50549 whole entry): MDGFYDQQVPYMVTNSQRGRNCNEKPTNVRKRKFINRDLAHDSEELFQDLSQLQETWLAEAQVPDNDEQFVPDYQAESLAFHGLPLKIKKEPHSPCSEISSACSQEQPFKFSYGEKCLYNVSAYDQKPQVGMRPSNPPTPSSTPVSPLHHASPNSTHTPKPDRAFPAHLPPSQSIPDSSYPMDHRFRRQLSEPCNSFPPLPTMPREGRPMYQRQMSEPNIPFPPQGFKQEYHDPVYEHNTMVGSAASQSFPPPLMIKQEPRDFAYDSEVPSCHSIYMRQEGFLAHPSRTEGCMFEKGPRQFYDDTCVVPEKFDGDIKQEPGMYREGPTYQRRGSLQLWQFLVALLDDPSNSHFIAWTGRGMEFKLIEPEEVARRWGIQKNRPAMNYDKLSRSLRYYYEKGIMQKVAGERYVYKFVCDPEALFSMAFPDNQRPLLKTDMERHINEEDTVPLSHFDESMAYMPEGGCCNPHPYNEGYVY
Sequence of SPIB (Q01892 whole entry): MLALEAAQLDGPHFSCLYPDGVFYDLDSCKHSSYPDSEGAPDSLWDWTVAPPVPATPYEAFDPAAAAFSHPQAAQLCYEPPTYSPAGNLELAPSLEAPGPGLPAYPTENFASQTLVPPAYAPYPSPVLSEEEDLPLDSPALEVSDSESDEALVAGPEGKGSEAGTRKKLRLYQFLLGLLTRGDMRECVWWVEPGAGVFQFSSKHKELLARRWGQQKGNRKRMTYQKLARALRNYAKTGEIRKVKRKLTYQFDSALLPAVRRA
Sequence of ELF4 (Q99607 whole entry): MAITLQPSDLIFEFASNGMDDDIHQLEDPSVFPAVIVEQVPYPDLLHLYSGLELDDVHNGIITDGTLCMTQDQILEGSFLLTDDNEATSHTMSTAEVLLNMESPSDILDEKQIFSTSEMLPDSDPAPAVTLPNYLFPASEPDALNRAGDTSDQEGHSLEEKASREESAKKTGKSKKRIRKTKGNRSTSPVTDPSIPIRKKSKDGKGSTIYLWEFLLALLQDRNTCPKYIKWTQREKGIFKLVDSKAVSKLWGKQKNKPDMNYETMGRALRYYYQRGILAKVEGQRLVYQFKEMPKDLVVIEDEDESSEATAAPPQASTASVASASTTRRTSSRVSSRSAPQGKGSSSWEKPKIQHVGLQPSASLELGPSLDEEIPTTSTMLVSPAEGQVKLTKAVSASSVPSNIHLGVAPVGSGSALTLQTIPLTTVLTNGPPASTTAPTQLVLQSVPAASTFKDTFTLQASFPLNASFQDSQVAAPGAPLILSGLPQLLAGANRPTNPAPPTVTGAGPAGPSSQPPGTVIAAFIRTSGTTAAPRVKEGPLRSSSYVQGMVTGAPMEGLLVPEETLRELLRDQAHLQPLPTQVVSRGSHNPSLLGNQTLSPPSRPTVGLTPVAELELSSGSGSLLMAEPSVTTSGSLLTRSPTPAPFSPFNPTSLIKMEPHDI
Sequence of ETV5 (P41161 whole entry): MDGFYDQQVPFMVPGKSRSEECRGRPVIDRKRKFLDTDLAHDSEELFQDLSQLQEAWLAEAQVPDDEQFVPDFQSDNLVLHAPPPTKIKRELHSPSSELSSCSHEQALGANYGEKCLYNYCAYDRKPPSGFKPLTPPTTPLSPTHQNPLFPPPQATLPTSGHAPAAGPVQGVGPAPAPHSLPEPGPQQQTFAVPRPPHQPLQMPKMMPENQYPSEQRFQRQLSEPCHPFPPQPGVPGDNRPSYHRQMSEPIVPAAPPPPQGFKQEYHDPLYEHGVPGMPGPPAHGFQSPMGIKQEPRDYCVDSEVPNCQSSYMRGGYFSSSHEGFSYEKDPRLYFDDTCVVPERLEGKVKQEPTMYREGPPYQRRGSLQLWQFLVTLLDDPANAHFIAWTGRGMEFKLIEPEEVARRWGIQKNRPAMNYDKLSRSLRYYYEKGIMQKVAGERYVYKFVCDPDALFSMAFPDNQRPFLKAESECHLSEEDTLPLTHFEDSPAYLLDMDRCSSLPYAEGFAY
Sequence of ELF1 (P32519 whole entry): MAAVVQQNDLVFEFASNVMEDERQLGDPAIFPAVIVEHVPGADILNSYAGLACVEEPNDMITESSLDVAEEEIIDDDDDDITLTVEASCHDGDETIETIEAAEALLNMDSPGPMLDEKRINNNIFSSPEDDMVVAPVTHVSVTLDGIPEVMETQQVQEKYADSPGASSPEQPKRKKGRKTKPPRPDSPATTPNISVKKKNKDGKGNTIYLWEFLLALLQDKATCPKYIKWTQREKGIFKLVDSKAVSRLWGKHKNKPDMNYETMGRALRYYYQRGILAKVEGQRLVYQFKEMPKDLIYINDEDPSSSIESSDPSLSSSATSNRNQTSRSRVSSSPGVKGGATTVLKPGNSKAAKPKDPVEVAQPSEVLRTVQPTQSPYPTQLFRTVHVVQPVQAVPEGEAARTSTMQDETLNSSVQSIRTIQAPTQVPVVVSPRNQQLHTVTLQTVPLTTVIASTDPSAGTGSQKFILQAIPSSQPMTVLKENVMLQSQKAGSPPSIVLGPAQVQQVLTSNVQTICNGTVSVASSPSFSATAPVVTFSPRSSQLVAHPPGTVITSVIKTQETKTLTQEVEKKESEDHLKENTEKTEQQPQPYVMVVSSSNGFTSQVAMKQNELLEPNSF

AAAAAT
binding signal [1]: 1.28 fold enrichment (6-mer frequency, TF over GST control)
binding signal [2]: 1.24 fold enrichment (6-mer frequency, TF over GST control)
binding signal [3]: 1.31 fold enrichment (6-mer frequency, TF over GST control)
binding signal [4]: 1.26 fold enrichment (6-mer frequency, TF over GST control)
binding signal [5]: 1.31 fold enrichment (6-mer frequency, TF over GST control)
binding signal [6]: 1.37 fold enrichment (6-mer frequency, TF over GST control)
binding signal [7]: 1.29 fold enrichment (6-mer frequency, TF over GST control)
binding signal [8]: 1.43 fold enrichment (6-mer frequency, TF over GST control)
binding signal [9]: 1.39 fold enrichment (6-mer frequency, TF over GST control)
binding signal [10]: 1.27 fold enrichment (6-mer frequency, TF over GST control)
binding signal [11]: 1.3 fold enrichment (6-mer frequency, TF over GST control)
binding signal [12]: 1.5 fold enrichment (6-mer frequency, TF over GST control)
binding signal [13]: 1.25 fold enrichment (6-mer frequency, TF over GST control)
binding signal [14]: 1.38 fold enrichment (6-mer frequency, TF over GST control)
binding signal [15]: 1.31 fold enrichment (6-mer frequency, TF over GST control)
binding signal [16]: 1.49 fold enrichment (6-mer frequency, TF over GST control)
binding signal [17]: 1.25 fold enrichment (6-mer frequency, TF over GST control)
binding signal [18]: 1.4 fold enrichment (6-mer frequency, TF over GST control)
binding signal [19]: 1.26 fold enrichment (6-mer frequency, TF over GST control)

Reference: PMC7862700, “An all-to-all approach to the identification of sequence-specific readers for epigenetic DNA modifications on cytosine”
